Test results: PubChem BioAssay AID1159580 (chemical genetic matrix, 2015)
The campaign covered roughly 5,500 compounds. About 2,000 (36%) were called active. Inconclusive results (about 18%) are left out. Cut-off read from the data, not from the text of the source: active = normalized growth mostly below about 0.91 (no sharp cut-off); inconclusive = no clear call, values can overlap the other calls; inactive = mostly above about 0.92. Some of the results follow.

Experiment: chemical genetic growth profiling, strain panel (AID 1159580);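 note: tested at 20 µM; growth read once vehicle control cultures reached saturation at 30 °C; 1 = growth at the plate median or of vehicle wells; lower values mean less growth of the strain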
Settings: growth OD

Measured: normalized growth

Oc1ccc2c3c1OC1[C@@H](O)CC[C@@]4(O)[C@@H](C2)N(CC2CCC2)CC[C@]314 (some centres not stated)
inactive: S. cerevisiae deletion strains, locus YJR075W, strain HOC1, stronger effect = lower value 1.03 | S. cerevisiae deletion strains, locus YKL009W, strain mrt4, stronger effect = lower value 1 | S. cerevisiae deletion strains, locus YKL068W, stronger effect = lower value 1.01 | S. cerevisiae deletion strains, locus YKL085W, strain MDH1 (second series), stronger effect = lower value 1 | S. cerevisiae deletion strains, locus YKL085W, strain MDH1, stronger effect = lower value 1 | S. cerevisiae deletion strains, locus YKL160W, strain elf1, stronger effect = lower value 0.992 | S. cerevisiae deletion strains, locus YKL190W, strain CNB1, stronger effect = lower value 1.01 | S. cerevisiae deletion strains, locus YKR001C, strain vps1, stronger effect = lower value 1.01 | S. cerevisiae deletion strains, locus YKR026C, strain gcn3, stronger effect = lower value 0.952 | S. cerevisiae deletion strains, locus YKR091W, strain srl3, stronger effect = lower value 0.992 | S. cerevisiae deletion strains, locus YLL001W, strain dnm1, stronger effect = lower value 0.978 | S. cerevisiae deletion strains, locus YLL026W, stronger effect = lower value 0.999 | S. cerevisiae deletion strains, locus YLL041C, strain sdh2, stronger effect = lower value 0.993 | S. cerevisiae deletion strains, locus YLR027C, strain aat2, stronger effect = lower value 1 | S. cerevisiae deletion strains, locus YLR039C, strain RIC1, stronger effect = lower value 1.04 | S. cerevisiae deletion strains, locus YLR058C, strain SHM2, stronger effect = lower value 1.02 | S. cerevisiae deletion strains, locus YLR102C, strain apc9, stronger effect = lower value 1.01 | S. cerevisiae deletion strains, locus YLR113W, strain HOG1, stronger effect = lower value 0.971 | S. cerevisiae deletion strains, locus YLR221C, strain rsa3, stronger effect = lower value 1.02 | S. cerevisiae deletion strains, locus YLR258W, strain gsy2, stronger effect = lower value 1.01 | S. cerevisiae deletion strains, locus YLR262C, strain YPT6 (second series), stronger effect = lower value 0.986 | S. cerevisiae deletion strains, locus YLR262C, strain YPT6, stronger effect = lower value 1.01 | S. cerevisiae deletion strains, locus YLR268W, strain sec22, stronger effect = lower value 1.06 | S. cerevisiae deletion strains, locus YLR320W, strain mms22, stronger effect = lower value 1.01 | S. cerevisiae deletion strains, locus YLR330W, strain CHS5, stronger effect = lower value 1.01 | S. cerevisiae deletion strains, locus YLR342W, strain FKS1 (second series), stronger effect = lower value 1.01 | S. cerevisiae deletion strains, locus YLR342W, strain FKS1, stronger effect = lower value 1 | S. cerevisiae deletion strains, locus YLR357W, strain rsc2, stronger effect = lower value 0.967 | S. cerevisiae deletion strains, locus YLR370C, strain arc18, stronger effect = lower value 0.989 | S. cerevisiae deletion strains, locus YLR371W, strain rom2, stronger effect = lower value 1.02 | S. cerevisiae deletion strains, locus YLR384C, strain iki3, stronger effect = lower value 0.991 | S. cerevisiae deletion strains, locus YLR418C, strain cdc73, stronger effect = lower value 1.03 | S. cerevisiae deletion strains, locus YML016C, strain PPZ1, stronger effect = lower value 1.01 | S. cerevisiae deletion strains, locus YML032C, strain rad52, stronger effect = lower value 1.03 | S. cerevisiae deletion strains, locus YML120C, strain ndi1, stronger effect = lower value 1 | S. cerevisiae deletion strains, locus YML124C, strain tub3, stronger effect = lower value 1.01 | S. cerevisiae deletion strains, locus YMR058W, strain fet3, stronger effect = lower value 1.02 | S. cerevisiae deletion strains, locus YMR078C, strain ctf18, stronger effect = lower value 1.02 | S. cerevisiae deletion strains, locus YMR125W, strain sto1, stronger effect = lower value 0.982 | S. cerevisiae deletion strains, locus YMR129W, stronger effect = lower value 1 | S. cerevisiae deletion strains, locus YMR205C, strain PFK2, stronger effect = lower value 0.993 | S. cerevisiae deletion strains, locus YMR223W, strain ubp8, stronger effect = lower value 1.01 | S. cerevisiae deletion strains, locus YMR231W, strain pep5, stronger effect = lower value 1 | S. cerevisiae deletion strains, locus YMR263W, strain SAP30, stronger effect = lower value 1.02 | S. cerevisiae deletion strains, locus YMR307W, strain GAS1, stronger effect = lower value 1.04 | S. cerevisiae deletion strains, locus YNL067W, strain RPL9B, stronger effect = lower value 1.03 | S. cerevisiae deletion strains, locus YNL071W, strain lat1, stronger effect = lower value 1 | S. cerevisiae deletion strains, locus YNL128W, strain TEP1, stronger effect = lower value 1.03 | S. cerevisiae deletion strains, locus YNL153C, strain GIM3, stronger effect = lower value 1.03 | S. cerevisiae deletion strains, locus YNL183C, strain NPR1, stronger effect = lower value 0.914 | S. cerevisiae deletion strains, locus YNL209W, strain ssb2, stronger effect = lower value 1.01 | S. cerevisiae deletion strains, locus YNL233W, strain BNI4, stronger effect = lower value 1.02 | S. cerevisiae deletion strains, locus YNL248C, strain rpa49, stronger effect = lower value 0.92 | S. cerevisiae deletion strains, locus YNL250W, strain rad50, stronger effect = lower value 1.01 | S. cerevisiae deletion strains, locus YNL271C, strain bni1, stronger effect = lower value 1.01 | S. cerevisiae deletion strains, locus YNL298W, strain CLA4, stronger effect = lower value 1.01 | S. cerevisiae deletion strains, locus YNL307C, strain MCK1, stronger effect = lower value 1.01 | S. cerevisiae deletion strains, locus YNL322C, strain KRE1 (second series), stronger effect = lower value 0.999 | S. cerevisiae deletion strains, locus YNL322C, strain KRE1, stronger effect = lower value 1.01 | S. cerevisiae deletion strains, locus YNR049C, strain mso1, stronger effect = lower value 0.988 | S. cerevisiae deletion strains, locus YNR052C, strain pop2, stronger effect = lower value 1.01 | S. cerevisiae deletion strains, locus YOL006C, strain TOP1, stronger effect = lower value 1.04 | S. cerevisiae deletion strains, locus YOL012C, strain htz1 0.773 | S. cerevisiae deletion strains, locus YOL147C, strain pex11, stronger effect = lower value 1.01 | S. cerevisiae deletion strains, locus YOR001W, strain rrp6, stronger effect = lower value 0.997 | S. cerevisiae deletion strains, locus YOR061W, strain CKA2, stronger effect = lower value 1.01 | S. cerevisiae deletion strains, locus YOR069W, strain VPS5, stronger effect = lower value 1.01 | S. cerevisiae deletion strains, locus YOR070C, strain gyp1, stronger effect = lower value 1 | S. cerevisiae deletion strains, locus YOR080W, strain dia2, stronger effect = lower value 0.988 | S. cerevisiae deletion strains, locus YOR083W, strain WHI5, stronger effect = lower value 0.987 | S. cerevisiae deletion strains, locus YOR106W, strain vam3, stronger effect = lower value 0.993 | S. cerevisiae deletion strains, locus YOR136W, strain idh2, stronger effect = lower value 1.02 | S. cerevisiae deletion strains, locus YOR144C, strain elg1, stronger effect = lower value 1.01 | S. cerevisiae deletion strains, locus YOR184W, strain ser1, stronger effect = lower value 1.01 | S. cerevisiae deletion strains, locus YOR231W, strain MKK1, stronger effect = lower value 0.96 | S. cerevisiae deletion strains, locus YOR265W, strain rbl2, stronger effect = lower value 1 | S. cerevisiae deletion strains, locus YOR270C, strain vph1, stronger effect = lower value 0.997 | S. cerevisiae deletion strains, locus YOR290C, strain snf2, stronger effect = lower value 1.02 | S. cerevisiae deletion strains, locus YOR316C, strain cot1, stronger effect = lower value 1.02 | S. cerevisiae deletion strains, locus YPL051W, strain arl3, stronger effect = lower value 1.01 | S. cerevisiae deletion strains, locus YPL055C, strain LGE1, stronger effect = lower value 1.05 | S. cerevisiae deletion strains, locus YPL078C, strain atp4, stronger effect = lower value 0.984 | S. cerevisiae deletion strains, locus YPL106C, strain sse1, stronger effect = lower value 1.01 | S. cerevisiae deletion strains, locus YPL240C, strain hsp82, stronger effect = lower value 0.997 | S. cerevisiae deletion strains, locus YPL241C, strain CIN2, stronger effect = lower value 1.01 | S. cerevisiae deletion strains, locus YPL256C, strain CLN2, stronger effect = lower value 0.972 | S. cerevisiae deletion strains, locus YPR119W, strain clb2, stronger effect = lower value 1.01 | S. cerevisiae deletion strains, locus YPR141C, strain kar3, stronger effect = lower value 1.02 | S. cerevisiae deletion strains, locus YPR163C, strain tif3, stronger effect = lower value 1.01 | S. cerevisiae deletion strains, locus YPR167C, strain met16, stronger effect = lower value 1.02 | S. cerevisiae deletion strains, strain wtn01, stronger effect = lower value 1.02 | S. cerevisiae strains, strain wild type, stronger effect = lower value 1.02
